# Test results published in PubChem BioAssay (Tox21).
# Records with an inconclusive call do not appear. Where a call stands in place of a potency, no number is given. Activity calls are given as the source filed them. The call rests on the fitted dose curve; in most records, active means well fitted activation curve with a large enough effect in the repeat runs; inconclusive means weak or mixed curves; inactive means flat fitted curve, though single readings scatter.
# Assay: A CellTox Green Cytotoxicity Assay to monitor cytotoxicity in HepG2 cells - 8 hour (AID 1224890); further: nearly all actives have a fitted effect of over 45% in size
# Conditions: CellTox Green fluorescence; series mostly up to 76.8 µM
# From the text: National Center for Advancing Translational Sciences [NCATS]
# NIH Chemical Genomics Center [NCGC]
# U.S. Environmental Protection Agency [EPA]
# National Institutes of Environmental Health Sciences [NIEHS]
# National Toxicology Program [NTP]
# Cell-based models are critical for drug discovery. Determining the natural cytotoxic effects resulting from test compounds is an essential research activity. A CellTox Green Cytotoxicity Assay to monitor cytotoxicity in real time of continues cell culture during 40 hours of the compound treatment was used to screen Tox21 10K library compounds in HepG2 cells. CellTox Green Cytotoxicity Assay is a nonlytic, homogeneous, biofluorescent method to measure cytotoxicity in cell culture after experimental manipulation. The assay system uses a proprietary asymmetric cyanine dye that is excluded from viable cells but preferentially stains the dead cell's DNA. […] Viable cells produce no appreciable increases in fluorescence. Therefore, the fluorescence signal produced by the binding interaction with dead cell DNA is proportional to cytotoxicity.
# The mixture of HepG2 cell suspension and reagents were dispensed at 600cells/6 ul/well in 1536-well tissue culture treated black solid bottom plates using a Multidrop dispenser. After the assay plates were incubated at a 37 C/5% CO2 incubator for 5 hours, 23 nL of compounds dissolved in DMSO, positive and negative controls was transferred to the assay plate by a pintool work station. The plates were incubated at 37 C for 40 hours. The fluorescence intensity were measured at 0h, 8h, 16h, 24h, 32h and 40h time points using ViewLux plate reader during compound treatment.
# Potency means the concentration at half of the fitted maximal effect.
row,Structure (SMILES),Potency
1,COc1nn(CSP(=S)(OC)OC)c(=O)s1,inactive
2,CCC(Cl)CCl (stereo not given),inactive
3,CC(=O)C(C)(C)C,inactive
4,CC(=O)NC1CCSC1=O (stereo not given),inactive
5,Cc1ccccc1C(=O)Nc1cccc(OC(C)C)c1,inactive
6,C=CCC1([C@H](C)CCC)C(=O)NC(=O)NC1=O,inactive
7,COC(=O)C(Cl)C(=O)OC,inactive
8,ClCc1cccc(Cl)c1,inactive
9,O=[N+]([O-])c1ccccc1CCl,inactive
10,O=S(=O)(Cl)c1ccccc1,inactive
11,O=[N+]([O-])c1ccc(F)c([N+](=O)[O-])c1,inactive
12,Nc1nc(=S)[nH][nH]1,inactive
13,CC(C)(Cl)[N+](=O)[O-],inactive
14,Clc1cc(Cl)c(Cl)c(Cl)c1,inactive
15,COCC(C)N(C(=O)CCl)c1c(C)csc1C (stereo not given),inactive
16,II,38.9 µM (active)
17,CCn1cc[n+](C)c1,inactive
18,Cn1cc[n+](C)c1 (tested in a mixture with another compound),inactive
19,CCCC(=O)Cl,inactive
20,O=C(CCl)c1ccc(Cl)cc1Cl,inactive

row,Structure (SMILES),Potency
1,CCOP(=O)(OCC)Oc1ccc([N+](=O)[O-])cc1,inactive
2,C=CC(=O)OC(C)(C)C,inactive
3,c1ccc(C2CC2)c(OCC2=NCCN2)c1,inactive
4,CCOC(=O)CBr,inactive
5,Clc1cccc2ccccc12,inactive
6,CC(Cl)C(C)Cl (stereo not given),inactive
7,Clc1cccc(SC2CCNCC2)n1,inactive
8,CCCCNP(N)(N)=S,inactive
9,CCCCCCCCCC(=O)O[C@H]1CC[C@H]2[C@@H]3CCC4=CC(=O)CC[C@@H]4[C@H]3CC[C@]12C,inactive
10,COP(=O)(OC)O/C(=C/Cl)c1cc(Cl)c(Cl)cc1Cl,inactive
11,CC(O)(CS(=O)(=O)c1ccc(F)cc1)C(=O)Nc1ccc(C#N)c(C(F)(F)F)c1 (stereo not given),inactive
12,C[C@H]1CNCCc2ccc(Cl)cc21,inactive
13,CCCCCCCCCCOC(=O)c1ccccc1C(=O)OCCCCCCCCCC,inactive
14,CC(C)(CCl)C(=O)Cl,inactive
15,c1ccc(CN2CCNCC2)cc1,inactive
16,O=C(C(Cl)(Cl)Cl)C(Cl)(Cl)Cl,inactive
17,CCOP(=S)(OCC)Oc1nc(Cl)c(Cl)cc1Cl,inactive
18,CCOP(=O)(OCC)O/C(=C/Cl)c1ccc(Cl)cc1Cl,inactive
19,c1cc2ccc3cccc4ccc(c1)c2c34,inactive
20,N#C/C(N)=C(/N)C#N,inactive
